The whole screen tested about 5,500 compounds, of which about 2,000 (36%) were called active. Inconclusive results (about 18%) are left out. Cut-off read from the data, not from the text of the source: active = normalized growth mostly below about 0.91 (no sharp cut-off); inconclusive = no clear call, values can overlap the other calls; inactive = mostly above about 0.92. Some of the results follow.
Test: chemical genetic growth profiling, strain panel (AID 1159580);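 note: tested at 20 µM; growth read once vehicle control cultures reached saturation at 30 °C; 1 = growth at the plate median or of vehicle wells; lower values mean less growth of the strain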
Details: S. cerevisiae deletion strains, growth OD
[1] = locus YAL040C, strain CLN3, hits give low values
[2] = locus YCL061C, strain MRC1 (second series), hits give low values
[3] = locus YDR363W, strain ESC2, hits give low values
[4] = locus YER002W, strain NOP16, hits give low values
[5] = locus YMR263W, strain SAP30, hits give low values
[6] = locus YMR307W, strain GAS1, hits give low values
[7] = locus YNL197C, strain WHI3, hits give low values
[8] = locus YNL224C, strain SQS1, hits give low values
[9] = locus YOR083W, strain WHI5 (second series), hits give low values
[10] = locus YPL055C, strain LGE1, hits give low values

Measured: normalized growth

COc1ccc(C2CNC(=O)C2)cc1OC1CCCC1 (stereo unspecified)
inactive: locus YAL013W, strain DEP1, hits give low values 1.01 | locus YAL021C, strain ccr4, hits give low values 1 | locus YAL026C, strain drs2, hits give low values 1.02 | locus YAL030W, strain snc1, hits give low values 1.02 | [1] 0.999 | locus YBL061C, strain skt5, hits give low values 1.01 | locus YBR009C, strain hhf1, hits give low values 1.02 | locus YBR023C, strain chs3, hits give low values 1.01 | locus YBR171W, strain sec66, hits give low values 1.02 | locus YBR231C, strain swc5, hits give low values 1.02 | locus YBR279W, strain paf1, hits give low values 1.01 | locus YCL011C, strain gbp2, hits give low values 1.01 | locus YCL016C, strain dcc1, hits give low values 1.01 | [2] 1 | locus YCL061C, strain MRC1, hits give low values 1.01 | locus YCL069W, strain vba3, hits give low values 1.01 | locus YCR088W, strain abp1, hits give low values 1.01 | locus YDL005C, strain med2, hits give low values 0.996 | locus YDL040C, strain nat1, hits give low values 1.01 | locus YDR001C, strain nth1, hits give low values 1.01 | locus YDR069C, strain doa4, hits give low values 1.02 | locus YDR137W, strain rgp1, hits give low values 1.02 | locus YDR159W, strain sac3, hits give low values 1.03 | locus YDR195W, strain ref2 1.01 | locus YDR297W, strain sur2, hits give low values 1.01 | locus YDR334W, strain swr1, hits give low values 1.01 | locus YDR335W, strain msn5, hits give low values 1.01 | [3] 1.01 | locus YDR392W, strain spt3, hits give low values 1.04 | locus YEL003W, strain gim4, hits give low values 1.01 | locus YEL037C, strain rad23, hits give low values 0.965 | locus YEL061C, strain CIN8 (second series), hits give low values 1.01 | [4] 0.993 | locus YER015W, strain faa2, hits give low values 1 | locus YER016W, strain bim1, hits give low values 1.01 | locus YER111C, strain swi4, hits give low values 1.02 | locus YER155C, strain BEM2 (second series), hits give low values 1.04 | locus YFR010W, strain ubp6, hits give low values 1 | locus YGL167C, strain pmr1, hits give low values 1.01 | locus YGL173C, strain kem1, hits give low values 1.01 | locus YGL227W, strain vid30, hits give low values 1.01 | locus YGL240W, strain doc1, hits give low values 1.02 | locus YGL253W, strain hxk2, hits give low values 1.03 | locus YHR013C, strain ard1, hits give low values 1.04 | locus YHR027C, strain rpn1, hits give low values 1.01 | locus YHR142W, strain chs7, hits give low values 0.98 | locus YJL092W, strain hpr5, hits give low values 1 | locus YJL095W, strain BCK1 (second series), hits give low values 1.01 | locus YJL115W, strain asf1, hits give low values 1.01 | locus YJL129C, strain trk1, hits give low values 1.02 | locus YJL154C, strain vps35, hits give low values 1 | locus YJL164C, strain tpk1, hits give low values 0.999 | locus YJL166W, strain qcr8, hits give low values 1.02 | locus YJL187C, strain SWE1, hits give low values 1.01 | locus YJR075W, strain HOC1, hits give low values 1.01 | locus YKL160W, strain elf1, hits give low values 0.998 | locus YKR026C, strain gcn3, hits give low values 0.994 | locus YKR091W, strain srl3, hits give low values 1.01 | locus YLL001W, strain dnm1, hits give low values 1.01 | locus YLL026W, hits give low values 1.02 | locus YLL041C, strain sdh2, hits give low values 1.01 | locus YLR027C, strain aat2, hits give low values 1.01 | locus YLR221C, strain rsa3, hits give low values 1.01 | locus YLR258W, strain gsy2, hits give low values 1.01 | locus YLR262C, strain YPT6 (second series), hits give low values 1.02 | locus YLR320W, strain mms22, hits give low values 1.02 | locus YLR342W, strain FKS1, hits give low values 1 | locus YLR357W, strain rsc2, hits give low values 1.01 | locus YLR370C, strain arc18, hits give low values 1.02 | locus YLR384C, strain iki3, hits give low values 0.999 | locus YML120C, strain ndi1, hits give low values 1.01 | locus YMR058W, strain fet3, hits give low values 1.02 | locus YMR125W, strain sto1, hits give low values 1.02 | locus YMR129W, hits give low values 1.02 | locus YMR205C, strain PFK2, hits give low values 1.03 | locus YMR231W, strain pep5, hits give low values 1 | [5] 1 | [6] 1.03 | locus YNL071W, strain lat1, hits give low values 1.02 | locus YNL175C, strain NOP13, hits give low values 1.01 | [7] 1.01 | locus YNL209W, strain ssb2, hits give low values 1.01 | [8] 0.995 | locus YNL248C, strain rpa49, hits give low values 0.974 | locus YNL322C, strain KRE1 (second series), hits give low values 0.996 | locus YNR049C, strain mso1, hits give low values 1 | locus YOR001W, strain rrp6, hits give low values 1 | locus YOR070C, strain gyp1, hits give low values 1 | locus YOR080W, strain dia2, hits give low values 1.01 | [9] 1.01 | locus YOR083W, strain WHI5, hits give low values 0.988 | locus YOR106W, strain vam3, hits give low values 0.989 | locus YOR265W, strain rbl2, hits give low values 1.01 | locus YOR270C, strain vph1, hits give low values 1.03 | locus YOR290C, strain snf2, hits give low values 0.996 | locus YPL051W, strain arl3, hits give low values 1 | [10] 0.996 | locus YPL078C, strain atp4, hits give low values 0.988 | locus YPL106C, strain sse1, hits give low values 1.04 | locus YPL240C, strain hsp82, hits give low values 1 | locus YPL241C, strain CIN2, hits give low values 1

O=C1C2C=CC=CC2=NC(=S)N1CCN1CCC(=C(c2ccc(F)cc2)c2ccc(F)cc2)CC1 (stereo unspecified)
inactive: [1] 0.896 | [2] 1.01 | locus YDR150W, strain NUM1, hits give low values 1 | [3] 0.951 | [4] 1.04 | [5] 0.985 | locus YNL128W, strain TEP1, hits give low values 1.06 | [7] 1.08 | [8] 1.02 | [10] 1.03
active: locus YGR078C, strain PAC10, hits give low values 0.857 | locus YGR229C, strain SMI1, hits give low values 0.717 | [6] 0.707 | locus YNL153C, strain GIM3, hits give low values 0.578 | [9] 0.607

Reference: PubChem BioAssay AID1159580 (chemical genetic matrix, 2015)
